“And” between values parts separate entries of the source, which are not always exact repeats. Equal entries are not always repeated. Results filed as inconclusive are left out. The source made the active and inactive calls. Unless noted, calls follow the shape of the dose curve; as a rule, active = well fitted curve in the direction sought with a large enough effect; inconclusive = small, poorly fitted or top-dose-only effect, or another doubt; inactive = no such curve, though single readings can be large; an effect the other way counts as inactive or inconclusive.

Assay [1] can be described thus: qHTS of Nrf2 Activators: LOPAC Validation (AID 624149). Also: 0% is about no effect. The essentials: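 AREc32_Fluc cells, 1000/well, OPTI-MEM + 5% FBS, o/n 37 deg C 5% CO2; compound pin-transfer, 24 hr 37 deg C; Steady-Glo 30 min RT, luminescence read.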
A short description of assay [2]: HTS Assay for Allosteric Antagonists of the Human D2 Dopamine Receptor: Hit Validation in HTRF (AID 624455). Also: % is scaled to controls: 0 for no effect and ±100 for the full control effect. The essentials:
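HTRF read-out; cells stably expressing D1 receptor; hits scored for inhibition of D1-mediated response. Primary screen: calcium flux, force-coupled inducible Hek293 Trex D2 line, antagonism vs EC80 dopamine.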

Assay [3] is described as follows: qHTS assay for small molecule activators of the nuclear factor-kappa B (NF-kB) signaling pathway (AID 651749; active = well fitted activation curve with a large enough effect in the signal ratio; the % refers to the signal ratio; also: % of control where 0% means no effect). The note with it: NF-kB-bla ME-180 cells, beta-lactamase FRET ratio, 16 h; stronger effect = higher value. The essentials: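 Beta-lactamase reporter expression, controlled by NF-kB response elements in ME-180 cells, was quantified fluorometrically via FRET disruption; cells at 2,000/well had been incubated with 23 nL test compound for 16 hr.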
In general terms: qHTS replaces the single test concentration by a dilution series.

Assay [4] in a line: qHTS assay for environmental chemicals that activate the Aryl hydrocarbon Receptor (AhR) signaling pathway (AID 651777). Also: nearly all actives have a fitted effect of over 15% in size. Also: potency is read from the fitted curve at half-maximal effect. As to activation: % of control where 0% means no effect. The following applies: 1A2-DRE human hepatoma cells, luciferase, 24 h; activation: stronger effect = higher value. In outline: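 1A2-DRE human hepatoma reporter line; 1,200 cells/well; cmpd or DMSO 24 h, 37 C/5% CO2; One-Glo 30 min RT; luciferase lum.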
Assay [5] has as its target Peroxisome proliferator-activated receptor alpha (Homo sapiens) (UniProt Q07869). The experiment in a line: qHTS assay for small molecule agonists of the peroxisome proliferator-activated receptor alpha (PPARalpha) signaling pathway (AID 651778). Also: % of control where 0% means no effect. The following applies: PathHunter PPARalpha complementation, chemiluminescence, 6 h; stronger effect = higher value. In outline: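 Cells plated at 2,000/well and held overnight at 37 C, 5% CO2, then compound added by pin tool for 6 hr; after PathHunter detection reagent and 60 min at room temperature, chemiluminescence from enzyme complementation was read.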

Assay [6] can be described thus: Cytotoxicity counterscreen for NFkB agonists and antagonists (AID 624476). Also: potency is read from the fitted curve at half-maximal effect. For orientation: A counterscreen serves to expose hits that act by an unwanted route or on another target.
Assay [7] is described as follows: qHTS Assay for Identification of Small Molecule Agonists for NFkB Signaling Pathway. (AID 624478).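 Also: compounds tested together with TNF alpha at its EC50 of 10 pM; 0% is about no effect.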 The essentials: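 Read-out: 460/530 nm emission at 405 nm excitation after 2 h LiveBLAzer loading; ME-180 NFkB-bla reporter cells exposed 5 h at 37 C to compounds with 10 pM TNF alpha final.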
Assay [8] in a line: Cell Proliferation Assay against the TMD8 Cell Line (AID 651645).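 Also: cells exposed to compound for 48 h before reading.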 The note with it: TMD8 DLBCL cell line proliferation/viability; at 46.1 µM (top of the series) unless noted. The essentials:
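TMD8 ABC DLBCL cells, 500 per well in phenol red-free RPMI with 5% FBS, were treated with compound by pin transfer and incubated 48 hours at 37C, 5% CO2. Viability was read by CellTiter-Glo luminescence, normalised to DMSO (100%) and 9.2 uM bortezomib (0%).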

Assay [9] can be described thus: Cell Proliferation Assay against the HBL1 Cell Line (AID 651646).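 Also: cells exposed to compound for 48 h before reading.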 The note with it: HBL1 DLBCL cells; at 46.1 µM (top of the series) unless noted. In outline:
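After a 48 h incubation of 500 HBL1 cells/well in phenol red-free RPMI plus 5% FBS, relative luciferase units from CellTiter-Glo gave percent activity against DMSO and 9.2 uM bortezomib (final) controls.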

The nature of assay [10]: qHTS Assay for Identification of Small Molecule Antagonists for NFkB Signaling Pathway. (AID 624479; calls by dose curve;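 also: pathway stimulated with TNF alpha; % is scaled to controls: 0 for no effect and ±100 for the full control effect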).
Assay [11] is described as follows: Cell Proliferation Assay against the TMD8 Cell Line (Caspase readout at 16 hrs) (AID 651712).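 Also: 0% = DMSO and 100% = 9.2 µM bortezomib caspase activation.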 The essentials:
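16 h, 37 °C, TMD8 (500 cells/well), RPMI/5% FBS no phenol red; Caspase-Glo 3/7, 15 min RT, luminescence; %act: DMSO 0, bortezomib 9.2 uM final 100.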

The nature of assay [12]: Cell Proliferation Assay against the TMD8 Cell Line (Caspase readout at 8 hrs) (AID 651713).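 Also: 0% = DMSO and 100% = 9.2 µM bortezomib caspase signal.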 In outline:
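Apoptosis readout: caspase 3/7 luminescence (Caspase-Glo), 15 min RT. Cells: TMD8, 500/well, RPMI + 5% FBS, no phenol red. Exposure 8 h, 37C. % activity vs DMSO = 0, bortezomib 9.2 uM final = 100.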

Assay [13] addresses Tyrosine-protein kinase Yes (Homo sapiens) (UniProt P07947). In words: qHTS for small molecule inhibitors of Yes1 kinase: Primary Screen (AID 686947). Also: nearly all actives have a fitted effect of over 60% in size. Also: potency is read from the fitted curve at half-maximal effect. The essentials: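 In this qHTS format, inhibition is expressed relative to DMSO controls with enzyme (maximum) and without enzyme (minimum). The 60 min room-temperature reaction uses 0.1 mM ATP, with ADP detected by luminescence.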

Assay [14] can be described thus: qHTS assay for small molecule activators of the p53 signaling pathway (AID 651743; active = well fitted activation curve with a large enough effect in the signal ratio, not every such curve was filed as active; the % refers to the signal ratio; also: % of control where 0% means no effect). The note with it: HCT-116 p53RE-bla, beta-lactamase FRET ratio, 16 h; activation: stronger effect = higher value. In outline: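 Here HCT-116 cells with an integrated p53-responsive beta-lactamase gene were incubated with compounds (16 hours, 37 C) after a 5-hour plating period; beta-lactamase activity was detected as fluorescence intensity via B/G FRET substrate.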

A short description of assay [15]: qHTS assay for small molecule agonists of the antioxidant response element (ARE) signaling pathway (AID 651741; active = well fitted activation curve with a large enough effect in the signal ratio; the % refers to the signal ratio; also: potency is read from the fitted curve at half-maximal effect). The essentials:
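Beta-lactamase reporter expression driven by the antioxidant response element in HepG2 cells was detected by fluorescence with LiveBLAzer B/G FRET substrate (2 h, room temperature) following 16 h compound treatment at 37 C.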

Sequence of Peroxisome proliferator-activated receptor alpha (Homo sapiens) (Q07869 whole entry, looked up): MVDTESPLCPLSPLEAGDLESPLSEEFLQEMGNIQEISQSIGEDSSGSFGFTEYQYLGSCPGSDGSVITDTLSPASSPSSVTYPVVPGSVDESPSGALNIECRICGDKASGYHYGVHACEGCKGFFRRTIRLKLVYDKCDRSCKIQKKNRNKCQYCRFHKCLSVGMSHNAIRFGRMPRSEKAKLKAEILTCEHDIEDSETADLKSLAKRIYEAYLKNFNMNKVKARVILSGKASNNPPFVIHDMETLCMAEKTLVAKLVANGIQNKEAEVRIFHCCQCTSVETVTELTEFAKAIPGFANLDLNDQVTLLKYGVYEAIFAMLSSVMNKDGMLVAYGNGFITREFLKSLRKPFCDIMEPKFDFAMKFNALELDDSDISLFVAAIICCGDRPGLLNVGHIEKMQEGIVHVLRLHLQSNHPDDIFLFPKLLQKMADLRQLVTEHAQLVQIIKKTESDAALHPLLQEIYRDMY
Sequence of Tyrosine-protein kinase Yes (Homo sapiens) (P07947 whole entry, looked up): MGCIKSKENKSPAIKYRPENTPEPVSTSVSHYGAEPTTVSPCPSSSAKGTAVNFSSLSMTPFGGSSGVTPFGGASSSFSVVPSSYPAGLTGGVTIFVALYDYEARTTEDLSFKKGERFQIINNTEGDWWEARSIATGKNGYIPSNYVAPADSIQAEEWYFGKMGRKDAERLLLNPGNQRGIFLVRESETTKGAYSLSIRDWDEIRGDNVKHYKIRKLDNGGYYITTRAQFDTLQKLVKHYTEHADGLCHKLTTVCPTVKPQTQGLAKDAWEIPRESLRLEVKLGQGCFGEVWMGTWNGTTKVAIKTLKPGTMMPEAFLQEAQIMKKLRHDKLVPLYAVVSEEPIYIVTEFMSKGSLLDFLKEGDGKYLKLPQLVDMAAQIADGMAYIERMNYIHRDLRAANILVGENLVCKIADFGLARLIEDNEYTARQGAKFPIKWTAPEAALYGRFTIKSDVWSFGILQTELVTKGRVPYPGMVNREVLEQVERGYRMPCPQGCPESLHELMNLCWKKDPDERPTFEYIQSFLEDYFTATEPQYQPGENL

For the compound `COc1cc2nc(N3CCN(C(=O)C4CCCO4)CC3)nc(N)c2cc1OC` (centres undefined), the outcome in [1] and in assay [2] was inactive.
Turning to `CN(C)CCCC1(c2ccc(F)cc2)OCc2cc(C#N)ccc21` (centres undefined), the outcome in assay [1] and in assay [2] was inactive.
With `Oc1ccc2ccccc2c1SSc1c(O)ccc2ccccc12`, the compound was called inactive in assay [1] and in [2].
With `COc1ccc2cc([C@H](C)C(=O)O)ccc2c1`, the compound was classed as inactive in [1].
For `NNc1nncc2ccccc12`, the compound was classed as inactive in assay [1] and in assay [2].
Take `O=C(CCc1ccc(O)cc1)c1c(O)cc(O)cc1O`: the result in assay [1] and in assay [2] was inactive.
On to `Cc1cc(O)c2c(c1)C(=O)c1cc(O)cc(O)c1C2=O`, for which the result in [1] and in assay [2] was inactive. The activation in [3] is 0.85% (inactive) and -1.63% (inactive). Besides, the Potency in assay [4] was 44.7 µM (active). Further, the max response in [5] is -5.19% (inactive) and -6.73% (inactive).
In the case of `O=c1c(O)c(-c2cc(O)c(O)c(O)c2)oc2cc(O)cc(O)c12`, the result in assay [1] and in [2] was inactive.
As for `Nc1nc(OCc2ccccc2)c2[nH]cnc2n1`, the compound was classed as inactive in assay [1] and in assay [2].
As to `C[C@H](Cc1ccc(O)c(O)c1)[C@@H](C)Cc1ccc(O)c(O)c1`, the compound was classed as inactive in assay [1] and in assay [2].
Turning to `Cc1c(OCC(F)(F)F)ccnc1CS(=O)c1nc2ccccc2[nH]1` (centres undefined), the call in assay [1] and in [2] was inactive.
As to `O=C(c1ccccc1)c1ccc2n1CCC2C(=O)O` (centres undefined), the outcome in assay [1] and in assay [2] was inactive.
Regarding `O=C1c2ccccc2-c2n[nH]c3cccc1c23`, the outcome in assay [1] and in assay [2] was inactive.
Turning to `CC(=O)N1CCN(c2ccc(OC[C@H]3CO[C@](Cn4ccnc4)(c4ccc(Cl)cc4Cl)O3)cc2)CC1`, the outcome in [1] and in assay [2] was inactive. For the same compound, the max response in assay [5] is -0.168% (inactive).
With `CC1(C)C(=O)N(CCN2CCC(C(=O)c3ccc(F)cc3)CC2)c2ccccc21`, the compound was called inactive in assay [1] and in assay [2].
For `CC(C)c1ccc2c(c1)c(SC(C)(C)C)c(CC(C)(C)C(=O)O)n2Cc1ccc(Cl)cc1`, the result in assay [1], in assay [2] and in [7] was inactive. Also, the Potency in assay [6] was 8.33 µM (active). The viability (% of control) in assay [8] stood at 9.44%. Besides, in assay [9], the viability, percent of control turned out to be 8.87%.
For `OC(CN1CCN(c2cccc(Cl)c2)CC1)C(c1ccccc1)c1ccccc1` (centres undefined), the outcome in [1] and in assay [2] was inactive.
As for `CC(=O)O[C@H]1C(=O)[C@@]2(C)C([C@H](OC(=O)c3ccccc3)[C@]3(O)C[C@H](OC(=O)[C@H](O)[C@@H](NC(=O)c4ccccc4)c4ccccc4)C(C)=C1C3(C)C)[C@]1(OC(C)=O)CO[C@@H]1C[C@@H]2O` (some centres undefined), the compound was called inactive in assay [1] and in assay [2].
On to `COc1ccccc1N1CCN(CCN(C(=O)C2CCCCC2)c2ccccn2)CC1`, for which the outcome in [1] and in assay [2] was inactive.
For the compound `NCCCCNCCCN`, the result in assay [1] and in assay [2] was inactive.
Consider `CCOC(=O)C(C)Oc1cccc2c(=O)n(CC(=O)Nc3ccc4c(c3)OCCO4)ccc12` (centres undefined), for which the call in assay [1], in assay [2] and in assay [7] was inactive. Moreover, the Potency entry in [6], in assay [10], in [11], in assay [12] and in [13] was “inactive” each time. Besides, in assay [8], the viability (% of control) was 109%. Moreover, in assay [9], the viability, percent of control is 108%.
For `O=c1ccc2ccc(O)c(O)c2o1`, the result in [1] and in assay [2] was inactive.
`NC(=NCc1ccccc1)NC(=O)c1nc(Cl)c(N)nc1N`: the compound was classed as inactive in assay [1] and in assay [2].
With `Oc1ccc(-c2nc(-c3ccc(F)cc3)c(-c3ccncc3)[nH]2)cc1`, the call in assay [1] and in [2] was inactive. In addition, the Potency in assay [13] was 17.3 µM (active).
For `Nc1nc(N)c(N=O)c(OCC2CCCCC2)n1`, the call in assay [1] and in assay [2] was inactive.
As to `O=c1cc(N2CCOCC2)oc2c(-c3ccccc3)cccc12`, the result in [1] and in [2] was inactive.
Regarding `O=c1c(O)c(-c2ccc(O)cc2O)oc2cc(O)cc(O)c12`, the compound was called inactive in [1] and in assay [2]. Further, the activation in [14] was -1.48% (inactive); in assay [4], 4.65% (inactive). Also, the max response in [5] is -3.16% (inactive).
Take `CC1(C)NC(=O)N(c2ccc([N+](=O)[O-])c(C(F)(F)F)c2)C1=O`: the result in [1] and in assay [2] was inactive. Besides, in [15], the Potency was 54.5 µM (active). Besides, the activation was 15.1% (inactive) in [14] and 1.77% (inactive) in [4]. Moreover, in assay [5], the max response is -2.93% (inactive).
For the compound `Nc1ccn([C@@H]2O[C@H](CO)[C@@H](O)C2O)c(=O)n1` (some centres undefined), the compound was called inactive in assay [1] and in assay [2].
On to `O=C(O)c1cccnc1Nc1cccc(C(F)(F)F)c1`, for which the compound was called inactive in assay [1] and in [2].
`O=C1NC(=O)C(c2ccccc2[N+](=O)[O-])=C1Nc1ccc(O)c(Cl)c1`: the compound was called inactive in [1].
As for `COc1cc2c(cc1OC)C1CC(=O)C(CC(C)C)CN1CC2` (centres undefined), the result in assay [1] was inactive.
In the case of `O=C1c2c(O)cc(O)cc2OC(c2ccc(O)c(O)c2)C1O` (centres undefined), the outcome in assay [1] and in assay [2] was inactive.
Regarding `Cc1cccc(C#Cc2ccccc2)n1`, the result in assay [2] was inactive.
On the same count and under the same terms, for `O=Nc1c(-c2c(O)[nH]c3cc(Br)ccc23)[nH]c2ccccc12` the value was “inactive”.

For the origin of these results see PubChem BioAssay (NCATS).
